Source: PubChem BioAssay (NCATS)
Values joined by “and” are separate entries in the source; they are usually repeats but may differ in a detail not shown here. Equal entries are not always repeated. Inconclusive results are not listed. Active and inactive are the calls of the source. Calls come from the whole dose curve; as a rule, active = well fitted curve in the direction sought with a large enough effect; inconclusive = small, poorly fitted or top-dose-only effect, or another doubt; inactive = no such curve, though single readings can be large; an effect the other way counts as inactive or inconclusive. Peptide text beside a SMILES is read from it. * marks the point of attachment. Cbz = O=C(OCc1ccccc1)*; CH2F = FC*

Key:
[1] = target: Cellular tumor antigen p53 (Homo sapiens) (UniProt P04637); experiment: Primary qHTS for small molecule compounds that upregulate eGFP-tagged delta133p53alpha (in N-terminal) cells. (AID 2060322); conditions: NCI-H358 eGFP-delta133p53alpha fluorescence, 24 h; activation: hits give high values;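 note: 0% = DMSO vehicle and 100% = reference activator; nearly all actives have a fitted effect of over 75% in size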
Sequence of Cellular tumor antigen p53 (Homo sapiens) (P04637 whole entry, looked up): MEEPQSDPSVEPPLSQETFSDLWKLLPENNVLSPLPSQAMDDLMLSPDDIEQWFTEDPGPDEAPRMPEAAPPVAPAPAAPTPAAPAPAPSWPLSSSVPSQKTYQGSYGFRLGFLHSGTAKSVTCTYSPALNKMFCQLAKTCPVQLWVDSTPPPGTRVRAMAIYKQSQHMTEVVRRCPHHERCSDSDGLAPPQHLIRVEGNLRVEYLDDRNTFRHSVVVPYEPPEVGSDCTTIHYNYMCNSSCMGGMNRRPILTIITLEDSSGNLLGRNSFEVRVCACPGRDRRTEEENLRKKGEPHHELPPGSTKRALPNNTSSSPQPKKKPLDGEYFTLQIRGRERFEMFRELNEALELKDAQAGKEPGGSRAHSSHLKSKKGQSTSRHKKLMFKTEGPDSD
In short: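 NCI-H358 cells pre-induced 24 h with 10 ng/ml doxycycline to express N-terminal eGFP-delta133p53alpha, then dosed 24 h at 37C without doxycycline; fixed, Hoechst-stained, GFP intensity by laser scanning cytometry, normalized to DMSO (0%) and 57.5 uM 5-azacytidine (100%).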

[2] = target: Aldehyde dehydrogenase, mitochondrial (Homo sapiens) (UniProt P05091); experiment: qHTS for Inhibitors of the Aldehyde Dehydrogenase Family (ALDH2) Primary screen (AID 2061308); conditions: ALDH2 enzyme inhibition qHTS, 1536-well; series mostly up to 56 µM;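 note: plate controls were vehicle for no effect and reference inhibitor for full effect; nearly all actives have a fitted effect of over 55% in size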
[3] = target: Retinaldehyde dehydrogenase 3 (Homo sapiens) (UniProt P47895); experiment: qHTS for Inhibitors of the Aldehyde Dehydrogenase Family (ALDH1A3) Primary screen (AID 2061315); conditions: ALDH inhibition qHTS; series mostly up to 56 µM;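 note: plate controls were DMSO vehicle for no effect and reference inhibitor for full effect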

NCCCC[C@H](NC(=O)[C@@H]1Cc2ccccc2CN1C(=O)CCC(=O)c1ccccc1)C(=O)NCC(c1ccccc1)c1ccccc1
inactive: activation [1] -6.33% | Potency [2] | Potency [3]

CC1CCC2(C(=O)OC3OC(CO)C(O)C(O)C3O)CCC3(C)C(=CCC4C5(C)CC(O)C(O)C(C)(C(=O)O)C5CCC43C)C2C1(C)O (stereo not given)
inactive: activation [1] -18.3% | Potency [2] | Potency [3]

CCOC(=O)N1CCC(N2CCC[C@@H](NC(=O)c3ccccc3C)C2)CC1
inactive: activation [1] -2.86% | Potency [2] | Potency [3]

CC1C2=CC(=O)OC2(O)CC2C1C(OC(=O)c1ccccc1)C(OC(=O)c1ccccc1)C1(O)C2(C)CCC(O)C1(C)C(=O)O (stereo not given)
inactive: activation [1] 26.7% | Potency [2] | Potency [3]

COC(=O)c1ccc(N2CCN(C)CC2)c(NC(=O)c2cccc(OC)c2)c1
inactive: activation [1] 9% | Potency [2] | Potency [3]

CC(=O)OC1CCC2(C)C(CCC3(C)C2CC=C2C4CC(C)(C)CCC4(C)CCC23C)C1(C)C(=O)O (stereo not given)
inactive: activation [1] 27.7% | Potency [2] | Potency [3]

N#Cc1cc(CN2CCC(Nc3ncnc4sc(Cl)cc34)CC2)ccc1F
inactive: activation [1] 5% | Potency [2] | Potency [3]

C=CC1C(O[C@@H]2O[C@H](CO)[C@@H](O)[C@H](O)[C@H]2O)OC=C(C(=O)OC)C1CC(=O)O (stereo not given in full)
inactive: activation [1] 23.2% | Potency [2] | Potency [3]

CC1C(=O)OCC2=CCN3CCC(OC(=O)C(C)(O)C1(C)O)C23 (stereo not given)
inactive: activation [1] -5.36% | Potency [2] | Potency [3]

COC(=O)C1=CO[C@@H](O[C@@H]2O[C@H](CO)[C@@H](O)[C@H](O)[C@H]2O)[C@@H]2[C@@H](CO)[C@@H](O)C(O)[C@H]12 (stereo not given in full)
inactive: activation [1] -1.79% | Potency [2] | Potency [3]

COC12CC3C(C(C)C1=CC(=O)O2)C(O)C(OC(C)=O)C1C(C)(C)C(OC(C)=O)CCC31C (stereo not given)
inactive: activation [1] -3.05% | Potency [2] | Potency [3]

C/C(=C\CCC(C)C1CC(O)C2(C)C3CCC4C(C)(C)C(OC5OCC(O)C(O)C5O)CCC45CC35CC(O)C12C)C(=O)O (stereo not given)
inactive: activation [1] 17.6% | Potency [2] | Potency [3]

COc1c2c(c(C)c3c1C(=O)OC3)O[C@@]1(C)CC(O)C(C(C)(C)O)[C@](C)(CCC(=O)O)[C@H]1C2 (stereo not given in full)
inactive: activation [1] -9.16% | Potency [2] | Potency [3]

COC(=O)CC[C@H](NC(=O)[C@H](CC(C)C)NC(=O)OCc1ccccc1)C(=O)N[C@@H](Cc1cnc[nH]1)C(=O)N[C@@H](CC(=O)OC)C(=O)CF (Cbz-LE(OMe)HD(OMe)-CH2F)
inactive: activation [1] 23.7% | activity change, negative = inhibition [2] -2.9% [at 11.2 µM] | activity change, negative = inhibition [3] -9.94% [at 11.2 µM]

Cc1cnn(-c2ccccc2)c1NC(=O)COCc1ccccc1
inactive: activation [1] 0.333% | Potency [2] | Potency [3]

CC(O)C(O)/C=C/C=C/C(=O)O[C@@H]1C=C2COC(=O)[C@]2(O)[C@@]2(C)CCCC(C)(C)C12 (stereo not given in full)
inactive: activation [1] -18.3% | Potency [2] | Potency [3]

C#CCOc1ccc2c(c1)c(-c1ccc(C(C)C)cc1)nc(=O)n2C(C)C
inactive: activation [1] -0.893% | Potency [2] | Potency [3]

CC(=O)OC1CC2(C)C3=CCC4(C)C5C(O)C(O)C(C(C)C)C5(C)CCC4(C)C3CCC2C(C)(C)C1OC1OC(CO)C(O)C(O)C1O (stereo not given)
inactive: activation [1] -1.53% | Potency [2] | Potency [3]

O=C(NCCN1CCCC1)c1cc(-c2ccc(CN3CCOCC3)cc2)nc2ccc(F)cc12
inactive: activation [1] 3.67% | Potency [2] | Potency [3]

CC1=CC(=O)CC(C)(CO[C@@H]2O[C@H](CO)[C@@H](O)[C@H](O)[C@H]2O)C1(O)/C=C/C(C)=C/C(=O)O (stereo not given in full)
inactive: activation [1] 0.893% | Potency [2] | Potency [3]

CC(C)(O)/C=C/C(=O)[C@](C)(O)[C@H]1[C@H](O)C[C@@]2(C)[C@@H]3CC=C4[C@@H](C=C(O[C@@H]5O[C@H](CO)[C@@H](O)[C@H](O)[C@H]5O)C(=O)C4(C)C)[C@]3(C)C(=O)C[C@]12C
inactive: activation [1] -13.7% | Potency [2] | Potency [3]

CC(C)(O)C1=CCC23COC(C2)C(O)(C(=O)O)CCC13 (stereo not given)
inactive: activation [1] -6.87% | Potency [2] | Potency [3]

Cc1ccc(-c2ncc[nH]2)cc1NC(=O)c1ccc(OCc2ccccn2)cc1
inactive: activation [1] -2.86% | Potency [2] | Potency [3]

NS(=O)(=O)Nc1ncnc(OCCOc2ncc(Br)cn2)c1-c1ccc(Br)cc1
inactive: activation [1] 18.1% | Potency [2] | Potency [3]

COc1cc(O)cc(C)c1C(=O)OC1C(CO)OC(OC2C(O)C(O)C(O)C(O)C2O)C(O)C1O (stereo not given)
inactive: activation [1] -29% | Potency [2] | Potency [3]

O=C(CCCN1CC=C(n2c(=O)[nH]c3ccccc32)CC1)c1ccc(F)cc1
inactive: activation [1] 17.5% and 4.33% | Potency [2] | Potency [3]

COCCOCCOc1ccc(C2=N[C@@](C)(C(=O)O)CS2)c(O)c1
inactive: activation [1] 1.67% | Potency [2] | Potency [3]

C=CC1(C)C=C2CC[C@H]3[C@@](C)(C(=O)O)CCC[C@]3(C)C2CC1 (stereo not given in full)
inactive: activation [1] -0.763% | Potency [2] | Potency [3]

O=C(CCc1ccccc1)c1c(O)c([C@@H]2O[C@H](CO)[C@@H](O)[C@H](O)[C@H]2O)c(O)c([C@@H]2O[C@H](CO)[C@@H](O)[C@H](O)[C@H]2O)c1O
inactive: activation [1] -1.53% | Potency [2] | Potency [3]

CC(C)=CCC[C@](C)(O[C@@H]1O[C@H](CO[C@@H]2O[C@H](CO)[C@@H](O)[C@H](O)[C@H]2O)[C@@H](O)[C@H](O)[C@H]1O)C1CC[C@]2(C)[C@@H]1[C@H](O)CC1[C@@]3(C)CC[C@H](O[C@@H]4O[C@H](CO)[C@@H](O)[C@H](O)[C@H]4O[C@@H]4O[C@H](CO)[C@@H](O)[C@H](O)[C@H]4O)C(C)(C)[C@@H]3CC[C@]12C (stereo not given in full)
inactive: activation [1] -6.25% | Potency [2] | Potency [3]

CCCOc1ccc(-c2nc(OC)c3ccccc3n2)cc1
inactive: activation [1] -5.67% | Potency [2] | Potency [3]

CC1(C(=O)O)CCCC2(C)C3CC4C5CC3(CCC12)CC45C (stereo not given)
inactive: activation [1] 17.9% | Potency [2] | Potency [3]

COc1ccc(S(=O)(=O)n2cnc3cc(C)c(C)cc32)cc1
inactive: activation [1] -3.67% | Potency [2] | Potency [3]

CC1(C)CC[C@]2(C(=O)O[C@@H]3O[C@H](CO)[C@@H](O)[C@H](O)[C@H]3O)CC[C@]3(C)C(=CCC4[C@@]5(C)CC[C@H](OC6OC(C(=O)O)C(OC7OC(CO)C(O)C(O)C7O)C(O)C6O)C(C)(C)C5CC[C@]43C)C2C1 (stereo not given in full)
inactive: activation [1] -16.8% | Potency [2] | Potency [3]

CC(=C/C(=O)O)/C=C/[C@]1(O)[C@@]2(C)CO[C@]1(C)C[C@H](O[C@@H]1O[C@H](CO)[C@@H](O)[C@H](O)[C@H]1O)C2
inactive: activation [1] -16.1% | Potency [2] | Potency [3]

CC1(CO)CC[C@]2(C(=O)O[C@@H]3O[C@H](CO)[C@@H](O)[C@H](O)[C@H]3O)CC[C@]3(C)C(=CCC4[C@@]5(C)C[C@H](O)[C@H](O[C@@H]6OC[C@@H](O)[C@H](O)[C@H]6O)[C@@](C)(CO)C5CC[C@]43C)C2C1 (stereo not given in full)
inactive: activation [1] -16% | Potency [2] | Potency [3]

C=C1CCC2[C@](C)(CCC[C@]2(C)C(=O)O)[C@H]1CC/C(C)=C/C(=O)OC (stereo not given in full)
inactive: activation [1] 17.9% | Potency [2] | Potency [3]

CCCCCCCCC(=O)N[C@H](CN1CCCC1)[C@H](O)c1ccc2c(c1)OCCO2
inactive: activation [1] -1% | Potency [2] | Potency [3]

O=C(C[C@@H]1C(C(=O)O)=CO[C@@H](O[C@@H]2O[C@H](CO)[C@@H](O)[C@H](O)[C@H]2O)/C1=C\CO)OCCc1ccc(O)c(O)c1
inactive: activation [1] -14.3% | Potency [2] | Potency [3]

COc1cc(O)cc(C)c1C(=O)O[C@H]1[C@@H](OC(C)=O)[C@H](n2ccc(=O)[nH]c2=O)O[C@@H]1CO
inactive: activation [1] -32.8% | Potency [2] | Potency [3]

O=C1NC(=Nc2ccccc2F)S/C1=C\c1ccc(C(=O)O)cc1
inactive: activation [1] 0.333% | Potency [2] | Potency [3]

CC(=O)O[C@@]1(C)C[C@@H](O)[C@]2(O)C=CO[C@@H](O[C@@H]3O[C@H](CO)[C@@H](O)[C@H](O)[C@H]3O)[C@@H]21
inactive: activation [1] -14.5% | Potency [2] | Potency [3]

CCN(Cc1cccnc1)C(=O)CN(c1ccc(OC)nc1)S(=O)(=O)c1ccccc1C
inactive: activation [1] -3% | Potency [2] | Potency [3]

CC(=O)O[C@H]1[C@H](O[C@H]2[C@@H]3C=CO[C@@H](O[C@@H]4O[C@H](CO)[C@@H](O)[C@H](O)[C@H]4O)[C@@H]3[C@@]3(CO)O[C@@H]23)O[C@@H](C)[C@H](OC(=O)/C=C/c2ccccc2)[C@H]1OC(=O)/C=C/c1ccccc1
inactive: activation [1] -7.63% | Potency [2] | Potency [3]

Cn1cc(C2=C(c3coc4ccccc34)C(=O)NC2=O)c2cc(Br)ccc21
inactive: activation [1] -23.2% | Potency [2] | Potency [3]

CC(=O)Nc1ccn(C2COC(COC(=O)c3ccccc3)O2)c(=O)n1 (stereo not given)
inactive: activation [1] 16.4% | Potency [2] | Potency [3]

COC(=O)C12C(=O)C(C)=C(O)C1(C)C(C)=CC1C34CCC(OC3=O)C(C)(C)C4CCC12C (stereo not given)
inactive: activation [1] -16% | Potency [2] | Potency [3]

CCNC(=O)C1OC(n2cnc3c(N)nc(NCCc4ccc(CCC(=O)O)cc4)nc32)C(O)C1O (stereo not given)
inactive: activation [1] -5.73% | Potency [2] | Potency [3]

COc1ccc(CN2CCN(CCCSc3cc(C(C)(C)C)c(O)c(C(C)(C)C)c3)CC2)c(OC)c1OC
inactive: activation [1] 16.3% | Potency [2] | Potency [3]

CC1(C)CC[C@]2(C(=O)O[C@@H]3O[C@H](CO)[C@@H](O)[C@H](O)[C@H]3O)CC[C@]3(C)C(=CCC4[C@@]5(C)CC[C@H](O[C@@H]6O[C@H](C(=O)O)[C@@H](O[C@@H]7O[C@H](CO)[C@@H](O)[C@H](O)[C@H]7O)[C@H](O)[C@H]6O)C(C)(C)C5CC[C@]43C)C2C1 (stereo not given in full)
inactive: activation [1] -26.7% | Potency [2] | Potency [3]
